Only some compounds are listed: those with a hit (about 3.4% of all), similar ones and a draw of the others.
TEAD-YAP block: TEAD-YAP interaction inhibition, primary screen, TEAD-YAP interaction inhibitor project, luminescence, HEK-TIYL cells; 1.4% of 640,000 active; TEAD-Gal4/YAP UAS-luciferase luminescence; inhibition, % at 9.12 µM; AID 1259422, 2018; in the data active = inhibition above about 32%;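 also: 0% = median of test compound wells and 100% = reference inhibitor wells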
FBW7 act: FBW7 E3 ligase activators, primary screen, biochemical, AlphaScreen, human; 0.13% of 650,000 active; AlphaScreen FBW7–phospho-cyclin E peptide binding, activator screen; F-box/WD repeat-containing protein 7 (Homo sapiens), Q969H0; normalized activity (activation), % at 26.1 µM; in the data active = normalized activity above about 1.9%;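 also: purified mutant Fbw7 with reduced substrate affinity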
GPR151 ag: activators of human GPR151, primary screen, cell-based, PathHunter beta-arrestin, luminescence. PathHunter beta-arrestin GPR151 cells. AID 1508602, 2020. activation, % at 11.2 µM. G-protein coupled receptor 151 (Homo sapiens), Q8TDV0. 1% of 650,000 active; in the data active = activation above about 4.9%;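 also: 0% = median of compound wells and 100% = cells with positive control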
MITF inh: MITF inhibitors, primary screen, biochemical, AlphaScreen, human. 0.91% of 650,000 active. Microphthalmia-associated transcription factor (Homo sapiens), O75030. inhibition, % at 2.6 µM. AlphaScreen MITF homodimerization, bead proximity signal; in the data active = inhibition above about 50%;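 also: 0% = vehicle wells with protein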
Target sequence (O75030 whole entry, looked up): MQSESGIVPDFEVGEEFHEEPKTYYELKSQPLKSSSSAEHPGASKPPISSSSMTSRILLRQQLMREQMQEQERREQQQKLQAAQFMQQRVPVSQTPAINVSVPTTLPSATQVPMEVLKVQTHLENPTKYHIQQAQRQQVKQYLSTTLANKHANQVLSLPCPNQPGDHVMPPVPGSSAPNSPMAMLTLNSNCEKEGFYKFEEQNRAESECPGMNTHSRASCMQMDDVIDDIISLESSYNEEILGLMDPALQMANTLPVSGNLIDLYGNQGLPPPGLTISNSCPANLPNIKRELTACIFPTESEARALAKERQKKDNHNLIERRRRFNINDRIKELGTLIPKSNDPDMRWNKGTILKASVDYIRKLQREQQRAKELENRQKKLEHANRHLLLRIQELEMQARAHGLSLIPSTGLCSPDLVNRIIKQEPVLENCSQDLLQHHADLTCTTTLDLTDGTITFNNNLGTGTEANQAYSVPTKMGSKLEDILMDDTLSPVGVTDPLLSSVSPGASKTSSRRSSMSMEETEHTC
Active calls of the source: *.

COc1ccc(N=Cc2c(O)n(-c3ccc(OC)cc3)c(=O)c3ccccc23)cc1 was read as TEAD-YAP block 13, FBW7 act 0, GPR151 ag 0 and MITF inh 7.
For CCN1C(=O)N(CC)C2NC(=S)NNC21 (stereo not given) the results were TEAD-YAP block 82*, FBW7 act 0, GPR151 ag 2 and MITF inh 7.
O=S(=O)(c1ccc(-c2csc(N/N=C/c3cccs3)n2)cc1)N1CCCC1 was read as TEAD-YAP block 51*, FBW7 act 1, GPR151 ag -1 and MITF inh 7.
`CCOc1cc(/C=C2/NC(=O)NC2=O)c(Br)cc1O` gave TEAD-YAP block 44*, FBW7 act 0, GPR151 ag 0 and MITF inh -28.
`COc1cc(N2C(=O)c3ccccc3C2=O)c(Cl)cc1C(=O)O` gave TEAD-YAP block -5, FBW7 act 0, GPR151 ag 1 and MITF inh -6.
Cn1cc(-c2ccc3cnc(Nc4ccc(-n5cnc(N6CCOCC6)n5)cc4)nc3n2)cn1 was read as TEAD-YAP block 80*, FBW7 act 0, GPR151 ag 0 and MITF inh 13.
O=S(=O)(NCC1CCCO1)c1ccc(Oc2ccc(S(=O)(=O)NCC3CCCO3)cc2)cc1 (stereo not given) was read as TEAD-YAP block 59*, FBW7 act 0, GPR151 ag 0 and MITF inh 15.
Screening O=C(CSc1nc2cc(Cl)ccc2s1)Nc1ccc(Cl)cc1 returned TEAD-YAP block 1, FBW7 act 0, GPR151 ag 1 and MITF inh 0.
O=S(=O)(NCc1ccncc1)c1ccc(Br)cc1Br was read as TEAD-YAP block 32*, FBW7 act 0, GPR151 ag 1 and MITF inh 5.
For NS(=O)(=O)c1ccc(Nc2nccc(NC3CCN(C(=O)c4cccs4)CC3)n2)cc1 the results were TEAD-YAP block -4, FBW7 act 0, GPR151 ag -1 and MITF inh -6.
O=C(Nc1nncs1)c1ncoc1-c1cccs1 was read as TEAD-YAP block 8, FBW7 act 0, GPR151 ag -1 and MITF inh -16.
`COc1ccccc1CCN1C(=O)CCC1CCNCc1ccccc1` (stereo not given) gave TEAD-YAP block -5, FBW7 act 0, GPR151 ag -2 and MITF inh -7.
c1ccc(Nc2nc(NCC3CCCO3)c3ccccc3n2)cc1 (stereo not given) was read as TEAD-YAP block 46*, FBW7 act 0, GPR151 ag 0 and MITF inh 2.
Screening NC(=O)/C(=N\O)c1nc(-c2ccc(Cl)cc2)cs1 returned TEAD-YAP block 32*, FBW7 act 0, GPR151 ag -2 and MITF inh 21.
For CC(C)N(CCNc1nc(Nc2ccc(N3CCOCC3)cc2)nc2c1ncn2-c1ccccc1)C(C)C the results were TEAD-YAP block 13, FBW7 act 0, GPR151 ag -1 and MITF inh 10.
`CC[n+]1ccc(/C(=C/c2ccccc2O)CS(=O)(=O)O)cc1` gave TEAD-YAP block 0, FBW7 act 0, GPR151 ag -1 and MITF inh -2.
Screening Cc1ccc(C(=O)NCCc2ccc(Cl)cc2)o1 returned TEAD-YAP block -6, FBW7 act 0, GPR151 ag 0 and MITF inh -1.
For N#Cc1ccsc1NC(=O)/C=C/c1ccccc1Cl the results were TEAD-YAP block 64*, FBW7 act 0, GPR151 ag -3 and MITF inh 3.
`CC(O)c1ccc(Nc2nccc(-c3cccc(NS(C)(=O)=O)c3)n2)cc1` (stereo not given) gave TEAD-YAP block 77*, FBW7 act 1, GPR151 ag 1 and MITF inh 12.
For COc1ccc(CCNC(=O)c2sc3ncnc(N4CCN(c5ccccc5OC)CC4)c3c2C)cc1OC the results were TEAD-YAP block 14, FBW7 act 0, GPR151 ag -1 and MITF inh 18.
`COc1ccc(CN2CCN(C(=O)c3cccs3)CC2)cc1OC` gave TEAD-YAP block 1, FBW7 act 0, GPR151 ag -2 and MITF inh 37.
`CC(=O)c1cccc(S(=O)(=O)NCc2ccco2)c1` gave TEAD-YAP block -22, FBW7 act 0, GPR151 ag 0 and MITF inh 7.
`COc1ccc(OCc2cc(C(=O)N3CCCCC3CO)no2)c(Cl)c1` (stereo not given) gave TEAD-YAP block -42, FBW7 act 0, GPR151 ag 1 and MITF inh 9.
`CCN1C(=O)N(CC)C2C1NC(=O)N2CC` (stereo not given) gave TEAD-YAP block 0, FBW7 act 0, GPR151 ag -1 and MITF inh -16.
`NC(=O)C1CCCN(c2nc(-c3ccc(F)cc3)cs2)C1` (stereo not given) gave TEAD-YAP block -2, FBW7 act 0, GPR151 ag 1 and MITF inh 8.
Screening Cc1ccc2nc(N3CCC(C(=O)NCC(C)(C)CO)CC3)nc(C)c2c1 returned TEAD-YAP block 11, FBW7 act 0, GPR151 ag 0 and MITF inh -12.
`CC(C)CN1CCN(Cc2nc3ccccc3n2C)CC1CCO` (stereo not given) gave TEAD-YAP block 2, FBW7 act 0, GPR151 ag 2 and MITF inh -1.
O=C1NC(=O)N(c2cccc(Cl)c2)C(=O)/C1=C/c1ccc([N+](=O)[O-])o1 was read as TEAD-YAP block 7, FBW7 act 0, GPR151 ag 0 and MITF inh 75*.
For COC(=O)c1cc(NC(=O)C23CCC(C)(C(=O)C2=O)C3(C)C)cc(C(=O)OC)c1 (stereo not given) the results were TEAD-YAP block 3, FBW7 act 0, GPR151 ag 2 and MITF inh 59*.
`CCOc1ccc(S(=O)(=O)Nc2cc3c(C(=O)OC)c(C)oc3c3ccccc23)cc1` gave TEAD-YAP block 63*, FBW7 act 0, GPR151 ag 2 and MITF inh -2.
Screening Cc1c([N+](=O)[O-])cc(C(=O)Oc2ccc3c(c2)OCO3)cc1[N+](=O)[O-] returned TEAD-YAP block -9, FBW7 act 0, GPR151 ag -2 and MITF inh -2.
Screening O=C(CCl)NCc1c(Cl)cccc1-n1cccc1 returned TEAD-YAP block 35*, FBW7 act 0, GPR151 ag -1 and MITF inh 4.
`Cc1ccc(-n2[nH]c(C)c(/C=N/c3ccccn3)c2=O)cc1` gave TEAD-YAP block 5, FBW7 act 0, GPR151 ag -3 and MITF inh -7.
`CC1CCN(C(c2ccncc2)c2ccc3cccnc3c2O)CC1` (stereo not given) gave TEAD-YAP block 20, FBW7 act 0, GPR151 ag -3 and MITF inh 89*.
COc1ccc(-n2ncc3c(Nc4ccccc4SC)ncnc32)cc1 was read as TEAD-YAP block 55*, FBW7 act 0, GPR151 ag 1 and MITF inh -2.

Screening results from PubChem BioAssay.
